# Experimental data as given in PubChem BioAssay AID463173 (ICCB-Longwood Screening Facility, Harvard Medical School, 2010).
# About 1,700 (3.3%) of roughly 52,000 compounds were called active. Cut-off read from the data, not from the text of the source: active = survival mostly below about 52% (no sharp cut-off); inactive = mostly above about 56%. The full list was thinned out, with actives kept by preference.
# Test system: Wild type
# Assay: S. aureus survival, RN4220 and DeltatarO strains – OD600, teichoic acid synthesis inhibitors, primary screen (AID 463173)
# Settings: S. aureus RN4220 wild type/DeltatarO growth, OD600, 18 h, hits give low values, screened at 18.75 µg/mL (by protocol)
row,SMILES,survival
1,COc1ccc(C(CNC(=O)c2ccc(C)cc2)N2CCOCC2)cc1 (centres undefined),92% (inactive)
2,CCCCOC(=O)c1ccc(NC(=O)C2(c3cccs3)CCOCC2)cc1,72% (inactive)
3,CCOC(=O)C1CCCN(C(=O)c2ccc(OCC)cc2)C1 (centres undefined),117% (inactive)
4,COc1ccc(-c2nc(CSCC(=O)NCCc3ccc(C)cc3)c(C)o2)cc1OC,72% (inactive)
5,CCOc1ccc(NC(=O)Cn2c(=O)n(Cc3ccc(C(=O)NCc4ccc5c(c4)OCO5)cc3)c(=O)c3ccccc32)cc1,98% (inactive)
6,COc1cc(-c2nc(-c3cccc(Cl)c3)c(-c3ccccc3)[nH]2)cc(OC)c1OC,143% (inactive)
7,O=C(NCCCc1ccccc1)c1nn(-c2ccccc2F)nc1CO,89% (inactive)
8,Cc1c(C(=O)OCc2ccccc2)[nH]c2c1C(=O)CC(c1ccc(Cl)cc1)C2 (centres undefined),99% (inactive)
9,COc1ccc(C(C)NC(=O)CN(c2cc(OC)ccc2OC)S(=O)(=O)c2ccccc2)cc1 (centres undefined),76% (inactive)
10,COc1ccc(Cc2nc3ccccc3n2Cc2ccccc2F)cc1,23% (active)
11,CN(C(=O)CSc1cn(CC(=O)N2CCCC2)c2ccccc12)c1ccccc1,83% (inactive)
12,Cc1ccc2c(c1)sc1nc(=O)n(-c3cccc(Cl)c3)c(=O)n12,70% (inactive)
13,Cc1ccc(CNC(=O)c2cc3c(=O)oc4ccc(C)cc4c3s2)cc1,88% (inactive)
14,O=C(Oc1ccccc1-c1nc(-c2ccccc2)no1)c1ccccc1,100% (inactive)
15,O=C(Nc1ccc(Br)cc1)Nc1nc2c(s1)CCCCCC2,82% (inactive)
16,Cc1cccc(C(=O)Nc2ccccc2-c2nc(-c3ccccc3)no2)c1,86% (inactive)
17,Cc1cccc(-c2nc3c4ccccc4nc(NCc4ccc(Cl)cc4)n3n2)c1,47% (inactive)
18,Cc1ccc(NC2=C(CC(=O)O)C(c3ccc(F)cc3)N(c3ccc(C)cc3)C2=O)cc1 (centres undefined),74% (inactive)
19,O=C(c1ccc2c(c1)N(Cc1ccc(Cl)cc1)C(=O)c1ccccc1S2=O)N1CCOCC1 (centres undefined),83% (inactive)
20,CSc1ccc(CCNC(=O)c2c(C)oc3ncn(C)c(=O)c23)cc1,-4% (active)
21,CCOc1ccc(CCNC(=O)c2cc3c(s2)-c2c(C)cccc2OC3)cc1,90% (inactive)
22,Cc1cc(C)cc(OC(=O)c2cc(-c3ccc(Cl)cc3)on2)c1,87% (inactive)
23,Cc1cc(Nc2ccccc2F)n2nc(-c3ccccc3)nc2n1,84% (inactive)
24,Fc1ccccc1C(NCCc1ccc(Cl)cc1)c1nnc(-c2ccccc2)o1 (centres undefined),-1% (active)

row,SMILES,survival
1,CCc1ccc(CNC(=O)C(C)n2ccc3cc(S(=O)(=O)N4CCCCCC4)ccc32)cc1 (centres undefined),75% (inactive)
2,CCOC(=O)c1cc(-c2ccc(OC)c(S(=O)(=O)NCc3ccccc3Cl)c2)on1,79% (inactive)
3,CCOCCc1nn2c(=O)cc(COC(=O)c3ccc(NC(=O)c4cccs4)cc3)nc2s1,118% (inactive)
4,COCCn1c(SCC(=O)c2c[nH]c3ccccc23)nc2cc(C(=O)NC(C)C)ccc2c1=O,14% (active)
5,CC(C)Cn1c(-c2ccccc2Cl)nc2ccccc21,26% (active)
6,COc1cccc(-c2nc(SCc3cc(=O)c4ccc(C)c(C)c4[nH]3)n[nH]2)c1,97% (inactive)
7,O=C(COCc1cc(-c2cccs2)on1)Nc1cccc(O)c1,-3% (active)
8,COc1cccc(CNC(=O)Cn2c(SCC(=O)Nc3ccc(F)cc3)nc3ccccc32)c1,0% (active)
9,CCCCNc1nc2c(S(=O)(=O)c3ccc(Cl)cc3)nnn2c2ccsc12,89% (inactive)
10,COc1ccc(CNC(=O)C(Cc2ccccc2)NS(=O)(=O)c2ccc3c(c2)CCN3C(C)=O)cc1 (centres undefined),127% (inactive)
11,CCCOC(=O)CSc1ncnc2sc3c(c12)CCC(C)C3 (centres undefined),7% (active)
12,Clc1cccc(Nc2ncnc3c2nc2n3CCCCC2)c1,-1% (active)
13,CC1CCN(S(=O)(=O)c2ccc3c(ccn3CC(=O)NCc3ccccc3F)c2)CC1,53% (inactive)
14,CCN(Cc1ccccc1)c1nc2c(S(=O)(=O)c3ccccc3)nnn2c2ccc(Cl)cc12,88% (inactive)
15,CCOC(=O)c1c(NC(=O)C(C)Oc2ccccc2F)sc(C(C)=O)c1C (centres undefined),65% (inactive)
16,CCN(c1cccc(C)c1)S(=O)(=O)c1cc(Br)cc2c1N(C(C)=O)C(C)C2 (centres undefined),75% (inactive)
17,Cc1ccccc1C(=O)NCC(c1ccc(N(C)C)cc1)N1CCCC1 (centres undefined),66% (inactive)
18,Cn1cnc(S(=O)(=O)N2CCC(C(=O)NCc3ccc(Cl)cc3)CC2)c1,95% (inactive)
19,CC(C)Oc1ccc(CNC(=O)C2CCN(Cc3cc4ccccc4n3Cc3ccccc3)CC2)cc1,93% (inactive)
20,Cc1cc(-c2ccccc2)n2nc(-c3ccccc3)cc2n1,-2% (active)
21,Cc1ccc(OC(C)C(=O)Nc2nonc2-c2ccc(Br)cc2)cc1C (centres undefined),72% (inactive)
22,CCn1ccc2c(OCC(=O)Nc3ccc(OC)cc3OC)cccc2c1=O,-3% (active)
23,Cc1ccc(NC(=O)CCc2c(C)nc3nc(C)nn3c2C)c(Cl)c1,70% (inactive)
24,COc1cc(-c2noc(CCC(=O)Nc3cc(C)ccc3C)n2)cc(OC)c1OC,82% (inactive)

row,SMILES,survival
1,COc1ccc(NC(=O)CSc2nc3ccccc3nc2N2CCCCC2)cc1,7% (active)
2,CCN(CC)c1cc(C)c2cc(NC(=O)/C=C/c3ccccc3Cl)ccc2n1,76% (inactive)
3,Cc1ccc(-n2cnc3cc(C(=O)NCc4ccccc4Cl)ccc32)c(C)c1,10% (active)
4,Cc1cccc(C(=O)NCCc2nc3ccccc3n2CCC(C)C)c1,116% (inactive)
5,COc1ccc(C(C(=O)NCc2ccccc2)N(Cc2ccco2)C(=O)c2cnccn2)cc1 (centres undefined),101% (inactive)
6,O=C(CN1C(=O)COc2ccc(S(=O)(=O)N3CCCCCC3)cc21)NCCc1ccccc1,92% (inactive)
7,COC(=O)c1ccc([C@H]2Nc3ccc(S(=O)(=O)Nc4cccc(C)c4)cc3[C@H]3C=CC[C@H]32)cc1,68% (inactive)
8,CCCCn1c(CCCNC(=O)c2cccc(C)c2)nc2ccccc21,73% (inactive)
9,CS(=O)(=O)Nc1ccc2c(c1)OCO2,94% (inactive)
10,COc1ccc(CNc2nc(-c3ccccc3)nn2S(=O)(=O)c2ccccc2)cc1,4% (active)
11,CCC(=O)N1CCN(C(=O)CC)C1c1ccccc1,99% (inactive)
12,O=S(=O)(c1ccccc1)c1nc(-c2cccs2)oc1SCc1ccc(F)cc1,61% (inactive)
13,CCOC(=O)c1cc(-c2ccccc2)n(-c2cccc(C(=O)Nc3cccc(F)c3)c2)c1C,131% (inactive)
14,O=C(c1ccccc1)N1CCC(c2nc3c(nnn3Cc3ccccc3)c(=O)[nH]2)CC1,0% (active)
15,COc1ccccc1CNC(=O)C(=O)NCC(c1ccco1)S(=O)(=O)c1cccs1 (centres undefined),101% (inactive)
16,O=C(CSc1c2c(nc3ccc(Cl)cc13)CCCC2)N1CCN(c2ccc(Cl)cc2)CC1,53% (inactive)
17,COc1ccc(OC)c(-n2cnc3cc(C(=O)NC4CCCC4)ccc32)c1,72% (inactive)
18,Nc1ccc(N2CCOCC2)c(N)c1,113% (inactive)
19,Cn1c(=O)c2cc(C(=O)NC3CCCCCC3)sc2c2ccccc21,89% (inactive)
20,COc1ccc(S(=O)(=O)NCC(c2ccc(N(C)C)cc2)N2CCc3ccccc32)cc1 (centres undefined),73% (inactive)
21,COc1ccccc1Nc1cc(C)nc2nc(-c3ccccc3)nn12,14% (active)
22,Cc1ccc(-n2ncc3c(NCc4ccccc4)ncnc32)cc1C,67% (inactive)
23,O=C(NCc1ccccc1Cl)c1cc(=O)[nH]c2ccc(S(=O)(=O)N3CCCCC3)cc12,83% (inactive)
24,Cn1cc(-c2cc3n(n2)CCC(=O)N3CCCC(=O)NCc2ccc(Cl)cc2)c2ccccc21,124% (inactive)

row,SMILES,survival
1,CC(=O)c1ccc(N2CCN(c3ccc(NC(=O)c4ccc(F)cc4)cc3C(=O)O)CC2)cc1,14% (active)
2,CCOc1ccccc1CNCCNC(=O)c1nonc1N,128% (inactive)
3,Cc1ccc(Cl)cc1NC(=O)CN1C(=O)c2cccc3cccc1c23,71% (inactive)
4,COc1ccc(OC)c(-c2cc(C(=O)Nc3cccc(Cl)c3C)no2)c1,26% (inactive)
5,COc1cccc(OCc2nnc(SCC(=O)O)o2)c1,98% (inactive)
6,CCOC(=O)c1ccc(CN(Cc2ccccc2)S(=O)(=O)c2ccc(Cl)cc2)cc1,0% (active)
7,COCCNc1c(-c2ccc(N)cc2)nc2ccc(C)cn12,101% (inactive)
8,COc1ccc(C2C(=O)N(C3CCCCCC3)CC(=O)N2Cc2ccccc2)cc1 (centres undefined),67% (inactive)
9,CCOc1ccc(C(=O)N(C)CC2COc3ccccc3O2)cc1 (centres undefined),98% (inactive)
10,COc1ccc(Cn2c(CO)cnc2SCc2ccc(F)cc2)cc1,-1% (active)
11,CC(C)(C)OC(=O)N1CCC(c2c(C(=O)NCc3cccc(Cl)c3)cnn2-c2ccc(F)cc2)CC1,78% (inactive)
12,Cc1ccc(OCC(=O)Nc2ccc3nc(SCC(=O)N4CCCC4)sc3c2)cc1,91% (inactive)
13,COc1ccc(NCc2nc3ccccc3n2CCOc2ccccc2C)cc1,4% (active)
14,COc1ccc(S(=O)(=O)c2c(Nc3c(C)cccc3C)sc(C(=O)c3ccc4c(c3)OCO4)c2N)cc1,74% (inactive)
15,COc1cc(Cl)c(NC(=O)CN(C)S(=O)(=O)c2ccc3c(c2)CCCC(=O)N3)c(OC)c1,59% (inactive)
16,Cc1cc2n(n1)C(c1ccccc1)Nc1ccccc1-2 (centres undefined),123% (inactive)
17,Cc1ccccc1OCC(=O)OC1CCCN(C)C1 (centres undefined),90% (inactive)
18,Fc1ccc(-c2noc3ncnc(NCC4CCN(Cc5ccc(Cl)cc5)CC4)c23)cc1,81% (inactive)
19,COc1ccccc1N1CCN(c2nc3ccc(C)cc3nc2-n2nc(C)cc2C)CC1,0% (active)
20,Cc1nc(-c2ccccc2)sc1-c1ccc(SCC(=O)Nc2cccc(C(F)(F)F)c2)nn1,67% (inactive)
21,O=C(CSC1=Nc2ccccc2N=C(c2ccc(F)cc2)C1)NCc1ccc(F)cc1,83% (inactive)
22,COc1cccc(Cn2c(=O)cc(C)c3c(C)nn(C)c32)c1,85% (inactive)
